Among the data in PubChem BioAssay are composite z-score and z-score values, retold here.

The source made the active and inactive calls.

Test [1] relates to Plasmodium falciparum Sir2 (PF13_0152, Sir2A). The test is described as follows: pfSir2 binders on small-molecule microarrays, primary screen, biochemical, small-molecule microarray, 635 nm fluorescence (AID 1098).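 Further: score merges spot fluorescence intensity with its signal-to-noise ratio.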 Conditions: small-molecule microarray binding, fluorescence 635 nm; higher = more signal.
Test [2] is described as follows: small-molecule microarray binders of probe aDKK1, primary screen, biochemical, biotinylated probe, 635/667 nm fluorescence (AID 1099).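 Further: score merges 667nm spot fluorescence with signal to noise across triplicate slides.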 Conditions: higher = more signal.
Test [3] is described as follows: small-molecule microarray binders of probe aCHRDL2, primary screen, biochemical, biotinylated probe, 635/667 nm fluorescence (AID 1100). The settings on record: higher = more signal.
Test [4] can be described thus: splicing luciferase reporter signal modulators, primary screen, spliceosome inhibition project, cell-based, HEK293, splice +/- reporter (AID 1101).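 Further: HEK293 cells carrying a splicing-competent luciferase reporter gene; test concentration not given here.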 Conditions: luminescence, 24 h, higher = more signal, called active from +8 up or from −8 down. In general terms: A reporter such as luciferase makes a cellular process visible.
Test [5] has as its target Fibroblast growth factor 10 (Homo sapiens) (UniProt O15520). The test is described as follows: FGF10 binders on small-molecule microarrays, primary screen, biochemical, small-molecule microarray, 635 nm fluorescence (AID 1102). Conditions: FGF10 binding, fluorescence 635 nm, higher = more signal.
In test [6] the test system is glycogen synthase kinase-3 (GSK3A per assay name; protocol says GSK3B). The test is described as follows: GSK3 binders on small-molecule microarrays, primary screen, biochemical, small-molecule microarray, 635 nm fluorescence, GSK3A (AID 1103). Further: the record names both GSK3A and GSK3B. The settings on record: small-molecule microarray binding, fluorescence 635 nm; higher = more signal.
For test [7], the target named is Epidermal growth factor receptor (Homo sapiens) (UniProt P00533). The test is described as follows: EGFR binders on small-molecule microarrays, primary screen, biochemical, small-molecule microarray, 635 nm fluorescence (AID 1104).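 Further: score merges 667 nm emission intensity with spot signal to noise over triplicate slides.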 Conditions: EGFR binding, higher = more signal.
Test [8] concerns the target Follistatin-related protein 3 (Homo sapiens) (UniProt O95633). The test is described as follows: FSTL3 binders on small-molecule microarrays, primary screen, biochemical, small-molecule microarray, 635 nm fluorescence (AID 1105).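 Further: score merges emission near 667 nm and signal to noise per printed spot across three slides.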 Conditions: FSTL3 binding, higher = more signal.
Test [9] deals with Dickkopf-related protein 1 (Homo sapiens) (UniProt O94907). The test is described as follows: DKK1 binders on small-molecule microarrays, primary screen, biochemical, small-molecule microarray, 635 nm fluorescence scan (AID 1106).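 Further: score merges emission near 667 nm with signal to noise over three replicate slides.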 The settings on record: DKK1 binding, higher = more signal.
For test [10], the system named is Inhibin beta A chain (activin A). The test is described as follows: INHBA (activin A) binders on microarrays, primary screen, biochemical, small-molecule microarray, 635 nm fluorescence scan (AID 1107).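 Further: mouse activin A protein probed at 4.33 µg/mL on printed slides; score merges bound-protein fluorescence near 667 nm with spot signal-to-noise.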 The settings on record: small-molecule microarray binding, higher = more signal.
The subject of test [11] is Human papillomavirus type 1a protein E7 (residues 44-93). The test is described as follows: HPV1a E7 fragment binders on microarrays, primary screen, biochemical, small-molecule microarray, residues 44-93, 635 nm fluorescence (AID 1108).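 Further: E7 fragment applied at 1 µg/mL in TBST for 1 h at 4 C; score combines spot fluorescence with its signal to noise ratio.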 Conditions: small-molecule microarray binding, fluorescence 635 nm; higher = more signal.
Test [12] can be described thus: modulators of HCV replicon luciferase signal, primary screen, HCV replication inhibitor project, Huh7 cells, luciferase reporter (AID 1109).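 Further: huh7 hepatoma cells harbouring a luciferase neomycin HCV replicon reporter; luciferase luminescence as measure of HCV replicon replication; test concentration not given here.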 The settings on record: 48 h, higher = more signal. In general terms: In antiviral work, replicon cells carry a viral genome segment that copies itself.
Test [13] concerns the target Left-right determination factor 2 (Homo sapiens) (UniProt O00292). The test is described as follows: LEFTY2 binders on small-molecule microarrays, primary screen, biochemical, small-molecule microarray, 635 nm fluorescence scan (AID 1110). Conditions: LEFTY2 binding, higher = more signal.
The target in test [14] is Calmodulin-1 (Homo sapiens) (UniProt P0DP23). The test is described as follows: CALM1 binders on microarrays, EGTA buffer, profiling panel, biochemical, small-molecule microarray, Cy5-labelled CALM1 (AID 1111).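 Further: labelled calmodulin applied in Tris saline Tween buffer holding calcium plus EGTA and DTT.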 The settings on record: Cy5-CALM1 binding fluorescence, higher = more signal.
The target is the same in test [15]. The test is described as follows: calcium-bound CALM1 binders on microarrays, profiling panel, artefact control for SMM control-protein annotation, biochemical, small-molecule microarray, Cy5-labelled CALM1, plus calcium (AID 1112).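 Further: score merges spot fluorescence with signal to noise from triplicate slides.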 Conditions: Cy5-CALM1 binding fluorescence, higher = more signal.
Test [16] is described as follows: small-molecule microarray binders of probe aWnt5a, primary screen, biochemical, biotinylated probe, 635/667 nm fluorescence (AID 1113).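 Further: score merges 667 nm fluorescence intensity with signal-to-noise per printed feature.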 Conditions: higher = more signal.
Test [17] can be described thus: small-molecule microarray binders of probe aShh, primary screen, biochemical, biotinylated probe, 635/667 nm fluorescence (AID 1114).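 Further: probe is biotin-labelled aShh protein from a stem cell growth factor screen; measures binding of labelled protein to compounds printed on the slide; score merges feature fluorescence at 667 nm with signal-to-noise.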 Conditions: higher = more signal.
Test [18] can be described thus: small-molecule microarray binders of probe aNog, primary screen, biochemical, biotinylated probe, 635/667 nm fluorescence (AID 1115).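 Further: probe is biotinylated aNog protein used at 0.15 µg/mL for 1 h at 4 C; z-score combines 667 nm fluorescence of each spot with its signal to noise.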 Conditions: higher = more signal.
In test [19] the target is Torsin-1A-interacting protein 1 (Homo sapiens) (UniProt Q5JTV8). The test is described as follows: LAP1 binders from COS7 cell lysate, primary screen, small-molecule microarray, 635/667 nm fluorescence (AID 1116). The settings on record: COS7-hLAP1 lysate binding, 635 nm fluorescence, higher = more signal.
In test [20] the target is Alpha-bungarotoxin (Bungarus multicinctus) (UniProt P60615). The test is described as follows: alpha-bungarotoxin binders on microarray, profiling panel, artefact control for SMM control protein annotation, biochemical, small-molecule microarray, Alexa647 label, 635/667 nm fluorescence (AID 1117). Conditions: alpha-BTX-A647 binding fluorescence, higher = more signal.
Alpha-bungarotoxin (Bungarus multicinctus), sequence (P60615 whole entry, looked up): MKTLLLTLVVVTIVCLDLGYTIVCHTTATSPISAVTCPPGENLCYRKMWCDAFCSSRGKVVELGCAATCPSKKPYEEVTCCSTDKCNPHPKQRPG

Left-right determination factor 2 (Homo sapiens), sequence (O00292 whole entry, looked up): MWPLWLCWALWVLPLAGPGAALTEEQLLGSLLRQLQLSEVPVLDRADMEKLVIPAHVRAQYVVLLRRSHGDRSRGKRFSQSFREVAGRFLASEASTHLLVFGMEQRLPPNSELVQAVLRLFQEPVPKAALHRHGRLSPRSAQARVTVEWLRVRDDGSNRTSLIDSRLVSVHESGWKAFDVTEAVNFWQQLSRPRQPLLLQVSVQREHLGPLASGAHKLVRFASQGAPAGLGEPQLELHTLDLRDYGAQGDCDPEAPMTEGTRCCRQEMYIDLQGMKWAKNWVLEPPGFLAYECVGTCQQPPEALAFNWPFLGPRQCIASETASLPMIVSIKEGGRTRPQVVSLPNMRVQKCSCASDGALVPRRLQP
Torsin-1A-interacting protein 1 (Homo sapiens), sequence (Q5JTV8 whole entry, looked up): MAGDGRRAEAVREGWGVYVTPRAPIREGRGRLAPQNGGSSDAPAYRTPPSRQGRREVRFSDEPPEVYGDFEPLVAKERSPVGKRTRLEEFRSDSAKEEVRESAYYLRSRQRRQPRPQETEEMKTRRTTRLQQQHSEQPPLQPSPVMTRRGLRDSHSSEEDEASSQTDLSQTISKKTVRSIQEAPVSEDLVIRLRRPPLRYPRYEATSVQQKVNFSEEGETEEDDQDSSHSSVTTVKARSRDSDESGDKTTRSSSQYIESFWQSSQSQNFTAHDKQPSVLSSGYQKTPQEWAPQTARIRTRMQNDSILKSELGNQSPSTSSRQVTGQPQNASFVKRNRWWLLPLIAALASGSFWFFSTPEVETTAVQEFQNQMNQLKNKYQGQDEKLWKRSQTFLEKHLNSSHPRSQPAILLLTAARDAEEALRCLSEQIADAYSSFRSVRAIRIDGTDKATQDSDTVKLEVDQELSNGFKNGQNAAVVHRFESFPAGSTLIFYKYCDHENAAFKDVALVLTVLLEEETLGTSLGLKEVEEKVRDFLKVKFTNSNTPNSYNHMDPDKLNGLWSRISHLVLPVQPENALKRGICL
Fibroblast growth factor 10 (Homo sapiens), sequence (O15520 whole entry, looked up): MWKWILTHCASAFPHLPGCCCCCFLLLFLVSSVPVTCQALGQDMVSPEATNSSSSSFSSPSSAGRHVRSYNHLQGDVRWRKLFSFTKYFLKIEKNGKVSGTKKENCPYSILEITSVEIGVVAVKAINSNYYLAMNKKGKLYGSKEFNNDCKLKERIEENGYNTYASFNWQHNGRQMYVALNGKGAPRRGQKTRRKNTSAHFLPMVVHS
Follistatin-related protein 3 (Homo sapiens), sequence (O95633 whole entry, looked up): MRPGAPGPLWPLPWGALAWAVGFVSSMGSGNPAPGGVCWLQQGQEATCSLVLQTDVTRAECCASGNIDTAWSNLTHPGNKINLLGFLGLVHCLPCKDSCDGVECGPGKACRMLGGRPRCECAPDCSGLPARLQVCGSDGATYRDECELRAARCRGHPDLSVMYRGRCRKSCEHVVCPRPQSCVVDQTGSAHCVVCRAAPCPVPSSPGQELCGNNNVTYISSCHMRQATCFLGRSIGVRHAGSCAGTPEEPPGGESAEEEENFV
Epidermal growth factor receptor (Homo sapiens), sequence (P00533 whole entry, looked up): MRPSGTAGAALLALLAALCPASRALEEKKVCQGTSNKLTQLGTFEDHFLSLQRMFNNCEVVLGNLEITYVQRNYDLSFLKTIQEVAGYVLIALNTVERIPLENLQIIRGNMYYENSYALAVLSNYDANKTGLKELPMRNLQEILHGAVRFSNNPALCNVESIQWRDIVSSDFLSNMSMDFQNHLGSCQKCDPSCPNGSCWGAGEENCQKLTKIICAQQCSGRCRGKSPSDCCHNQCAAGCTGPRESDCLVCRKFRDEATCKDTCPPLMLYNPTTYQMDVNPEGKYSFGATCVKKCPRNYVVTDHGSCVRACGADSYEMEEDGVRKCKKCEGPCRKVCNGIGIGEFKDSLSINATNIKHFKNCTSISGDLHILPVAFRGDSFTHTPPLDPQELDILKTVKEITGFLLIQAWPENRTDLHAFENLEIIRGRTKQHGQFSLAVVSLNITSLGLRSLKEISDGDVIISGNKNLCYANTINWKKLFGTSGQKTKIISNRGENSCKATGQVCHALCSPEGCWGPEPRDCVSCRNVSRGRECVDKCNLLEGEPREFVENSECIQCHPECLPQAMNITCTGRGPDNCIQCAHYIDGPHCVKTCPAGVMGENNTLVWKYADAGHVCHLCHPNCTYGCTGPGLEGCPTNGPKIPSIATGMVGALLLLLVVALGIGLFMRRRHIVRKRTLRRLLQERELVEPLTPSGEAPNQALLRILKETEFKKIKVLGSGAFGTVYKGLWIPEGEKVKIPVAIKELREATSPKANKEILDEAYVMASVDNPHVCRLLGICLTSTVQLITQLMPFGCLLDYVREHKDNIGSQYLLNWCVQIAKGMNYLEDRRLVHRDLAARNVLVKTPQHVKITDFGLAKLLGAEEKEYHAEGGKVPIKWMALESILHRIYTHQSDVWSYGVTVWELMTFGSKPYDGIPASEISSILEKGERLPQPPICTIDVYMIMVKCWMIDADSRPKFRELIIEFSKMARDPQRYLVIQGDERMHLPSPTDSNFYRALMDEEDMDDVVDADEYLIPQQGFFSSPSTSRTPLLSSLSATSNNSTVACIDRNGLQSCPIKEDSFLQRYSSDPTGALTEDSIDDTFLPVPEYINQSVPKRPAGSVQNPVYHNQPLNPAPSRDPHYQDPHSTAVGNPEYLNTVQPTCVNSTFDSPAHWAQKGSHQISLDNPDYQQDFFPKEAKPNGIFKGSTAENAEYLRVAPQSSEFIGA
Dickkopf-related protein 1 (Homo sapiens), sequence (O94907 whole entry, looked up): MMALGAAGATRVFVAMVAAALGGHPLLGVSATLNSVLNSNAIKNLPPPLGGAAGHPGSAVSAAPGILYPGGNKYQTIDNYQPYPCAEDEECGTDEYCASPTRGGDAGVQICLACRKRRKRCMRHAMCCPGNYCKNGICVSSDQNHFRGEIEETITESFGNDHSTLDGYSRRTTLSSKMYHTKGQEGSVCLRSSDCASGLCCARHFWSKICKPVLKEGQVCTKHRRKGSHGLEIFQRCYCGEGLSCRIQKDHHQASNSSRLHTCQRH

On to `CN1C(=O)C2C=CC(C(O)c3ccccc3)N(N3CCCCC3)C2C1=O` (stereo not given), for which the composite z-score in [1] is 1.75; in [2], 0.159; in test [3], 0.846; in [5], 1.26; in test [6], 0.83; in test [7] it was -0.0247. Further, the composite z-score in test [8] is 0.494; in test [9], 0.0514; in test [10], 0.932; in [11], 0.876; in test [13], -0.203; in test [14], 0.0777. Also, the composite z-score in test [15] is -0.102; in test [16] it was 0.28; in [17], 0.108; in [18] it was -0.52; in [19], 0.411; in test [20], 0.464. For the same molecule, the z-score is 0.651 (inactive) in test [4] and -0.379 in [12].

Take `C=CC[C@]1(C(N)=O)COC(c2ccc(OCCCO)cc2)=N1`: the composite z-score was -0.171 in test [1]; -0.145 in [2]; 0.381 in test [3]; 0.577 in test [5]; -0.557 in test [6]; 0.0704 in [7]. The composite z-score in test [8] is -0.235; in [9] it was -0.314; in [10], 0.927; in [11], -0.287; in [13], 0.237; in [14], -0.257. The composite z-score in test [15] was -0.296; in test [16] it was -0.0899; in test [17], -0.0793; in test [18], 0.0519; in test [19], 0.837; in test [20], 1.37. Also, the z-score in test [4] was -0.359 (inactive); in test [12], -0.243.

Consider `CO[C@H]1O[C@H](CO)[C@@H](OC(=O)Nc2cccc(F)c2)[C@H](OC(=O)Nc2ccccc2)[C@H]1OC(=O)Nc1ccccc1`, for which the composite z-score is 1.46 in test [1]; -0.0312 in [2]; 0.55 in [3]; 1.52 in test [5]; 1.35 in test [6]; 0.162 in test [7]. The composite z-score in test [8] turned out to be 1.49; in [9], 0.18; in [10], 0.417; in test [11] it was 1.52; in test [13], 0.238; in [14] it was 0.183. Also, the composite z-score in [15] is -0.467; in test [16], -0.0222; in [17] it was 0.536; in [18] it was 0.919; in test [19], 1.29; in [20] it was 1.53. Besides, the z-score in test [4] was -0.0505 (inactive); in [12], -3.16.

Turning to `COCCCNC(=O)[C@@H]1c2ccccc2C(=O)N(Cc2ccccc2OC)[C@H]1c1ccc(CO)cc1`, the composite z-score in test [1] is 0.342; in test [2], -0.257; in test [3] it was 0.287; in test [5], 0.621; in test [6] it was -0.177; in [7], 0.238. Further, the composite z-score is 0.403 in [8]; 0.56 in test [9]; 0.344 in test [10]; 0.889 in test [11]; -0.0144 in test [13]; 0.349 in test [14]. The composite z-score in [15] was 0.392; in test [16], 0.0279; in test [17], -0.0035; in test [18] it was -0.136; in test [19], 1.62; in test [20] it was 0.117. The z-score was -1.06 (inactive) in [4] and -1.96 in test [12].

Take `Cc1ccc(C2C3C(=O)CC4C(=O)N(c5ccccc5)C(=O)C4C3CN2S(=O)(=O)c2ccc(C)cc2)cc1` (stereo not given): the composite z-score was determined as 0.0792 in [1]; 1.24 in test [2]; 1.05 in [3]; 0.924 in [5]; 0.816 in test [6]; 0.381 in test [7]. Besides, the composite z-score worked out at 0.773 in [8]; 0.112 in [9]; 0.385 in [10]; 0.808 in test [11]; 0.0699 in test [13]; 1.33 in test [14]. The composite z-score in test [15] is 0.531; in test [16], 0.374; in [17] it was 0.343; in test [18], -0.308; in [19], 1.66; in [20] it was 0.644. The z-score is 0.495 (inactive) in test [4] and -0.418 in [12].

As for `COCCOC(=O)N1C(=O)[C@@]2(c3cc(C#CC4(O)CCCCCC4)ccc31)[C@H](c1ccccc1OCCO)N1[C@H](c3ccccc3)[C@H](c3ccccc3)OC(=O)[C@H]1[C@@H]2C(=O)N1CCc2cc(OC)c(OC)cc2C1`, the composite z-score in test [1] was determined as 1.09; in test [2], 0.0591; in [3] it was 0.179; in [5], 0.99; in [6] it was 0.929; in test [7], 0.345. Moreover, the composite z-score was 0.528 in test [8]; 0.0815 in test [9]; -0.0614 in test [10]; 1.43 in [11]; 0.21 in [13]; 1.26 in [14]. For the same molecule, the composite z-score was 0.57 in [15]; -0.0704 in test [16]; -0.0289 in test [17]; 0.268 in [18]; 1.24 in test [19]; 1.97 in test [20]. Besides, the z-score in [4] was 0.202 (inactive); in [12], -2.42.
